Screening data (PubChem BioAssay)
This is a sample that favours compounds with a hit; in the whole collection about 8.7% have one here.
VACV mCherry inh = vaccinia inhibition (mCherry reporter); Vaccinia virus mCherry reporter infection, fluorescence; Potency, µM (highest dose often 36.5 µM), for inactives: at the top dose activity change, negative = inhibition, actives largely listed as inhibitors; 310,000 compounds, 0.63% hits; calls by dose curve; tested in A549 cells; further: nearly all actives have a fitted effect of over 35% in size
Pf growth 96h = P. falciparum growth inhibition at 96 hour, primary screen for plastid delayed-death inhibitors; P. falciparum luciferase reporter growth, 96 h; Potency, µM (top dose mostly 28.7 µM), for the others: top-dose activity change, negative = inhibition, usual class: inhibitors; 320,000 compounds, 6.9% hits
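Two-generation exposure (96 h) targets delayed-death phenotype. Reporter parasites carrying integrated firefly luciferase, in red cells at 2% hematocrit and 0.05% parasitemia final, kept at 37 C, 5% CO2; luminescence loss indicates inhibition.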
Pf growth 48h = P. falciparum growth inhibition at 48 hours (one generation); P. falciparum luciferase growth in erythrocytes, 48 h; Potency, µM (doses to about 28.7 µM), without a hit: top-dose activity change, negative = inhibition, hits mostly inhibitors; 310,000 compounds, 5.9% hits; AID 504832
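A one-generation exposure of luciferase-tagged malaria parasites in RPMI 1640/Albumax erythrocyte culture, 37 C and 5% CO2. Inhibition is inferred from decreased luminescence after adding detection reagent.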
AMA1 RON2 block = inhibitors of Plasmodium falciparum AMA1-RON2 interaction; AlphaScreen AMA1-biotinylated RON2 peptide binding; 360,000 compounds, 0.2% hits; Potency, µM (series often up to 58.2 µM), inactives show top-dose activity change, negative = inhibition, most hits filed as inhibitors;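 further: 0% = vehicle wells and -100% = peptide control; nearly all actives have a fitted effect of over 45% in size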
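AMA1 (3D7) with his tag at 25 nM final met compounds first, then biotinylated RON2 peptide at 25 nM; detection used donor plus acceptor beads, 10 µg/mL apiece, read by AlphaScreen after 30 min at room temperature.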
Vaccinia Venus = vaccinia inhibition (Venus reporter). 330,000 compounds, 0.46% hits. Potency, µM (doses to about 36.5 µM), for the others: at the highest dose activity change, negative = inhibition, hits mostly inhibitors. AID 720580. Vaccinia virus Venus reporter expression, fluorescence; calls by dose curve; tested in A549 cells; further: nearly all actives have a fitted effect of over 30% in size
An asterisk follows results filed as active; [ ] = dose if it differs, or a comment. Unless noted, the call rests on the fitted dose curve; in most records, active means well fitted curve in the direction sought with a large enough effect; inconclusive means small, poorly fitted or top-dose-only effect, or another doubt; inactive means no such curve, though single readings can be large; an effect the other way counts as inactive or inconclusive. Unless noted, on the % scale 0 is the no-effect control and ±100 the full control effect; potency means the concentration at half of the fitted maximal effect.

Results for Cc1nc(NC(=O)c2ccccc2)sc1-c1csc(Nc2ccc(F)cc2)n1 ?
Pf growth 96h: 3.7µM*; Pf growth 48h: inconclusive

Results for COc1ccc2c3c(c(=O)oc2c1)C1O[C@](CCCCN2C(=O)c4ccccc4C2=O)(Cc2cc(OC)c(OC)cc21)O3 ?
Pf growth 96h: 41%[5.75 µM]; Pf growth 48h: 1.5µM*

Results for COc1ccccc1N(O)C1CC(=O)N(c2ccc(Br)cc2)C1=O (stereo not given) ?
Pf growth 96h: 16%; Pf growth 48h: 4%; AMA1 RON2 block: 4%

Results for CC(=O)c1ccccc1-c1ccc2c(c1)CC(CNC(=O)C[C@@H]1C[C@@H](C)NC(=S)N1)O2 (stereo not given in full) ?
VACV mCherry inh: -11%; Vaccinia Venus: 1%

Results for Cc1ccc(Cl)cc1NC(=O)Nc1cccc(OCc2cc(=O)n3ccccc3n2)c1 ?
VACV mCherry inh: -8%; Vaccinia Venus: -9%

Results for CCc1cc(=O)oc2cc(C)cc(O)c12 ?
VACV mCherry inh: inactive; Pf growth 96h: 21%; AMA1 RON2 block: -4%; Vaccinia Venus: -5%

Results for Cc1cccc(CSc2nc(N)c(C#N)c(-c3cccs3)c2C#N)c1 ?
Pf growth 96h: inconclusive; Pf growth 48h: 13µM*; AMA1 RON2 block: 5%

What do the screens show for `Cc1ccc(-c2nnc(SC(C)C(=O)NCc3ccco3)n2C)cc1` (stereo not given)?
VACV mCherry inh: inactive; Vaccinia Venus: -22%

Results for COc1cc(-c2cc(C)c3c(OC)ccc(OC)c3n2)cc2c1OCCN(C(=O)Cn1nc(C)cc1C)C2 ?
VACV mCherry inh: -20%; Vaccinia Venus: -4%

Results for CC(=O)Nc1ccc(CNc2nc(NC(C)C)nc3cc(-c4ccccc4)sc23)cc1 ?
VACV mCherry inh: inconclusive; AMA1 RON2 block: inconclusive; Vaccinia Venus: 11µM*

Results for CC1CCCCN1C(=O)COc1ccc(S(=O)(=O)N2CCCC2)cc1[N+](=O)[O-] (stereo not given) ?
Pf growth 96h: 12µM*; Pf growth 48h: -26%; AMA1 RON2 block: -6%

Results for COc1ccc(OCC(=O)Nc2cccc(-c3nc4ccccc4s3)c2C)cc1 ?
VACV mCherry inh: -8%; Vaccinia Venus: -8%

What do the screens show for `CC(=O)Nc1ccc(NC(=O)C/C(C)=N/NC(N)=S)cc1`?
Pf growth 96h: 1.9µM*; Pf growth 48h: inconclusive; AMA1 RON2 block: 72%

What do the screens show for `CCn1c2ccccc2c2cc(NC(=O)c3ccco3)ccc21`?
VACV mCherry inh: inconclusive; Pf growth 48h: 13µM*; AMA1 RON2 block: -12%; Vaccinia Venus: inconclusive

Results for Cc1cc2n(n1)CCCN2C(=O)Nc1ccccc1C(F)(F)F ?
VACV mCherry inh: -13%; Vaccinia Venus: -9%

What do the screens show for `CCOC(=O)C(CC(C)C)CP(=O)(O)CNC(=O)OCc1ccccc1` (stereo not given)?
VACV mCherry inh: inactive; Pf growth 96h: 7.4µM*; Pf growth 48h: 0%; AMA1 RON2 block: 26%; Vaccinia Venus: 4%

Results for CC(C)C[C@H](NC(=O)c1nc[nH]c1C(=O)NC1CCN(C(=O)OC(C)(C)C)CC1)C(=O)OCc1ccccc1 ?
VACV mCherry inh: -6%; Pf growth 96h: 12µM*; Pf growth 48h: inconclusive; AMA1 RON2 block: 122%; Vaccinia Venus: -18%

What do the screens show for `Cn1c(=O)[nH]c(=O)c2c1nc(Sc1nc3ccccc3s1)n2Cc1ccccc1`?
Pf growth 96h: 36%; Pf growth 48h: inconclusive; AMA1 RON2 block: -5%; Vaccinia Venus: 4µM*
